Source: the supplement of paper PMC6992640
Structures can show the parent of a compound that is named as a salt. ± gives the standard deviation of the averaged measurements.

Tests used:
Assay in all cases: cell viability (% of vehicle); higher = less cytotoxic
Conditions in all cases: 10 µM; 72 h
HCI01 = test system: HCI01 (cells of a triple-negative basal-like breast cancer xenograft)
HCI03 = test system: HCI03 (cells of an ER-positive luminal breast cancer xenograft)
HCI09 = test system: HCI09 (cells of a triple-negative luminal androgen receptor type breast cancer xenograft)
HCI11 = test system: HCI11 (cells of an ER-positive luminal breast cancer xenograft)
HCI13 = test system: HCI13 (cells of an ER-positive luminal breast cancer xenograft)
HCI16 = test system: HCI16 (cells of a triple-negative basal-like breast cancer xenograft)
UCD52 = test system: UCD52 (cells of a triple-negative basal-like breast cancer xenograft)
WHIM2 = test system: WHIM2 (cells of a triple-negative basal-like breast cancer xenograft)
WHIM30 = test system: WHIM30 (cells of a triple-negative basal-like breast cancer xenograft)
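Further: PDX cells carrying CMV promoter-driven luciferase, viability read as total photon flux per second by IVIS imaging following D-luciferin, vehicle control 0.1% DMSO.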

| Structure (SMILES) | cell viability (HCI01) | cell viability (HCI03) | cell viability (HCI09) | cell viability (HCI11) | cell viability (HCI13) | cell viability (HCI16) | cell viability (UCD52) | cell viability (WHIM2) | cell viability (WHIM30) |
| --- | --- | --- | --- | --- | --- | --- | --- | --- | --- |
| CCCN1CC(CSC)CC2c3cccc4[nH]cc(c34)CC21.CS(=O)(=O)O (configuration not stated) [Pergolide mesylate] | 107.1 ± 0.5 | 92.4 | 106 ± 8.8 | 87.6 | 98.3 ± 5.6 | 124 | 76.5 ± 1.3 | 101 ± 14 | 110 ± 12 |
| CC(=O)Nc1cc([As](=O)(O)O)ccc1O [Arsonic acid] | 105 ± 4.4 | 144 | 102 ± 22 | 112 | 73.2 ± 4.5 | 105 | 112 ± 25 | 101 ± 23 | 132 ± 15 |
| Cc1c(N)nc(C(CC(N)=O)NCC(N)C(N)=O)nc1C(=O)NC(C(=O)NC(C)C(O)C(C)C(=O)NC(C(=O)NCCc1nc(-c2nc(C(=O)NCCC[S+](C)C)cs2)cs1)C(C)O)C(O[C@@H]1O[C@@H](CO)[C@@H](O)[C@H](O)[C@@H]1O[C@H]1O[C@H](CO)[C@@H](O)[C@H](OC(N)=O)[C@@H]1O)c1cnc[nH]1 (some centres not stated) [Bleomycin Sulfate] | 117 ± 3.2 |  | 61.2 ± 15 | 106 | 39.2 ± 24 | 83.4 | 109 ± 6.6 | 77 ± 1.2 | 100 ± 27 |
| Cc1cccc(C(C)c2cnc[nH]2)c1C (configuration not stated) [Dexmedetomidine] | 129 ± 5.7 | 106 | 90.4 ± 10 | 105 | 103 ± 16 | 148 | 92.7 ± 0.94 | 106 ± 9.5 | 120 ± 5.1 |
| CC(=Cc1csc(C)n1)C1CC2OC2(C)CCCC(C)C(O)C(C)C(=O)C(C)(C)C(O)CC(=O)O1 (configuration not stated) [Epothilone B (EPO906, Patupilone)] | 154 ± 16 | 119 | 91.4 ± 4.8 | 99.2 | 111 ± 2.6 |  | 78.2 ± 9.1 | 75.9 ± 13 | 137 ± 13 |
| OC(c1ccccc1)(c1ccccc1)C1CCNCC1 [Azacyclonol] | 98.1 ± 19 | 137 | 84.5 ± 38 | 93.8 | 79 ± 10 | 110 | 95.8 ± 10 | 109 ± 34 | 113 ± 2.1 |
| CN1c2ccccc2C(NCCCCCCC(=O)[O-])c2ccc(Cl)cc2S1(=O)=O.[Na+] (configuration not stated) [Tianeptine sodium] | 132 ± 22 | 134 | 95.1 ± 10 | 122 | 95.95 ± 0.8 | 120 | 122 ± 4.6 | 85.3 ± 8 | 142.2 ± 0.38 |
| CN(C)C1C(=O)C(C(N)=O)=C(O)C2(O)C(=O)C3=C(O)c4c(O)cccc4C(C)(O)C3C(O)C12 (configuration not stated) [Oxytetracycline (Terramycin)] | 83 ± 9.9 | 126 | 108 ± 23 | 85.3 | 115 ± 6.2 | 122 | 99.8 ± 2.1 | 72.1 ± 17 | 121 ± 4.7 |
| CC(=O)OC1CC2CCC3C(CCC4(C)C3CC([N+]3(C)CCCCC3)C4OC(C)=O)C2(C)CC1[N+]1(C)CCCCC1.[Br-].[Br-] (configuration not stated) [Pancuronium dibromide] | 99.4 ± 8.2 | 106 | 105 ± 2.1 | 93.3 |  | 95.5 | 79.4 ± 3.5 | 94.3 ± 4.8 | 103 ± 4.2 |
| Cc1cccc(C)c1NC1=NCCCS1.Cl [Xylazine HCl] | 159 ± 36 | 120 | 110 ± 12 | 115 | 105 ± 6.4 | 124 | 92.3 ± 11 | 120 ± 7 | 127 ± 8 |
| O=c1cccc2n1C[C@@H]1CNC[C@H]2C1 [Cytisine] | 93.3 ± 12 | 112 | 97.8 ± 15 | 95 | 106 ± 14 | 128 | 90.9 ± 4.7 | 87.9 ± 19 | 81.4 ± 3.6 |
| C[N+]1(C)[C@@H]2C[C@@H](OC(=O)C(CO)c3ccccc3)C[C@H]1[C@@H]1O[C@@H]12.[Br-] (some centres not stated) [Methscopolamine] | 106 ± 8.5 | 128 | 107 ± 9.7 | 93.2 |  | 97.9 | 80.6 ± 12 | 87.7 ± 8 | 138.9 ± 0.7 |
| CN(C)C(=O)C(CCN1CCC(O)(c2ccc(Cl)cc2)CC1)(c1ccccc1)c1ccccc1.Cl [Loperamide HCl] | 102 ± 20 | 84.8 | 53.5 ± 15 | 98.7 | 79.2 ± 6.6 | 95.1 | 49.1 ± 1.4 | 59.8 ± 8.3 | 102 ± 9.7 |
| C#CC1(O)C=CC2C3CCC4=CC(=O)CCC4C3CCC21CC (configuration not stated) [Gestodene] |  | 149 | 97.4 ± 20 | 122 | 179 ± 25 | 184 | 143.1 ± 1.4 | 106 ± 5 |  |
| Cl.NCC1(CC(=O)O)CCCCC1 [Gabapentin HCl] | 142 ± 42 | 121 | 94.2 ± 3.2 | 90.2 | 109 ± 14 | 120 | 80.45 ± 0.75 | 85.7 ± 7.6 | 115.5 ± 0.43 |
| CN1[C@@H]2C[C@@H](O)C[C@H]1[C@@H]1O[C@@H]12 [Scopine] | 134 ± 21 | 138 | 110 ± 8.5 | 110 | 129 ± 14 | 99 | 103 ± 18 | 112 ± 21 | 144 ± 4 |
| Br.CN1C2CC(OC(=O)C(CO)c3ccccc3)CC1C1OC12 (configuration not stated) [Scopolamine hydrobromide] | 108 ± 3.9 | 120 | 91.5 ± 17 | 104 | 83.67 ± 0.26 | 127 | 90.98 ± 0.47 | 122 ± 1.4 | 133.3 ± 1.1 |
| CC1C=CC=CCCC=CC=CC=CC=CC(OC2OC(C)C(O)C(N)C2O)CC2OC(O)(CC(O)C(O)CCC(O)CC(O)CC(O)CC(=O)OC(C)C(C)C1O)CC(O)C2C(=O)O (configuration not stated) [Nystatin (Fungicidin)] | 121 ± 47 | 139 | 128 ± 2.6 | 98.5 | 167 ± 21 | 150 | 118 ± 0.94 | 96.5 ± 1.8 | 147 ± 6.6 |
| Cl.NCC(O)c1ccc(O)cc1 (racemic) [(+,-)-Octopamine HCl] | 101 ± 10 | 119 | 93 ± 10 | 98.3 |  | 120 | 91.1 ± 16 | 87.9 ± 7.5 | 149.4 ± 0.28 |
| COc1cc2c(cc1OC)C13CCN4CC5=CCOC6CC(=O)N2C1C6C5CC43 (configuration not stated) [Brucine] | 90.3 ± 9.9 | 132 | 98.2 ± 29 | 94.5 | 106 ± 11 | 100 | 106 ± 1.5 | 83.5 ± 22 | 96.6 ± 4.8 |
| O=P1(NCCCl)OCCCN1CCCl (configuration not stated) [Ifosfamide] | 106 ± 14 | 107 | 96.28 ± 0.62 | 84.8 | 153 ± 11 | 74.4 | 104.1 ± 0.65 | 95.7 ± 26 | 109 ± 2.2 |
| Cc1cccc(Cc2cnc[nH]2)c1C.Cl [Detomidine HCl] | 118 ± 4 | 114 | 96.9 ± 30 | 97.2 | 79.4 ± 6.8 | 92 | 84.9 ± 4.3 | 85.5 ± 32 | 135 ± 3 |
| O=c1[nH]c2ccccc2n1CCCN1CCC(n2c(=O)[nH]c3cc(Cl)ccc32)CC1 [Domperidone] | 195 ± 80 | 103 | 113 ± 65 | 84.9 |  |  | 128 ± 5.5 | 83.8 ± 4.6 | 176 ± 9.8 |
| NC(=O)CN1CC(O)CC1=O (configuration not stated) [Oxiracetam] | 111 ± 16 | 115 | 98.3 ± 9.9 | 71 | 123 ± 12 | 126 | 117 ± 3.4 | 112 ± 15 | 134 ± 8.7 |
